Test results: PubChem BioAssay
Unmarked numbers belong to inactive results.

Assay: ATP-based viability of Huh7 replicon cells – cell-based, CellTiter-Glo luminescence, basal, 48 h, cytotoxicity control for HCV replication inhibitor project, primary screen (AID 1143);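 also: Huh7 hepatoma cells carrying a hepatitis C replication reporter with no stimulus; test concentration not given here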
Details: higher = more signal, called active from +8 up or from −8 down

Structure (SMILES)	z-score
CC[C@@H]1C=C(C(=O)O)[C@H](c2ccc(Br)cc2)N1S(=O)(=O)c1ccc(C)cc1	-0.141
O=C1c2ccccc2[C@](Cc2ccccc2I)(C(=O)NCCN2CCOCC2)[C@H](c2ccc(CO)cc2)N1Cc1ccccc1Cl	-2.57
COC(=O)[C@@]1(Cc2ccc(OC)cc2)[C@H]2c3cc(C(=O)N4CCCC4)n(CCN4CNCC4=O)c3C[C@H]2CN1C(=O)c1ccccc1	-0.508
COC(=O)[C@@]1(Cc2ccc(OC)cc2)[C@@H]2C(=CC(=O)[C@H]2CC(=O)C(=O)N2CCCC2)CN1C(=O)c1ccccc1	-1.76
C=CCNC(=O)[C@@H]1[C@H]2C(=O)O[C@H](c3ccccc3)[C@H](c3ccccc3)N2[C@H](c2ccc(O)cc2)[C@@]12C(=O)N(C(=O)OCCOC)c1ccc(C#CCNC(N)=O)cc12	-2.23
Cc1ccc(S[C@]2(C(=O)NCCCN(C)C)CC(=O)N(Cc3cc(C(F)(F)F)cc(C(F)(F)F)c3)[C@@H]2c2ccc(CO)cc2)cc1	-0.0481
COc1ccc([Si](C)(C)[C@H]2[C@H](CCO)O[C@@]3(C(=O)N(Cc4ccc(N(C=O)c5ccccc5)cc4)c4ccccc43)[C@@H]2C)cc1	-5.81
[N-]=[N+]=Nc1ccccc1[C@H]1OC(c2ccc(OCCCO)cc2)=N[C@@]1(CCS(=O)(=O)c1ccccc1)C(N)=O	-1.26
NC(=O)NCC#Cc1ccc2c(c1)[C@]1(C(=O)N2)[C@H](c2ccccc2OCCO)N2[C@H](c3ccccc3)[C@H](c3ccccc3)OC(=O)[C@H]2[C@@H]1C(=O)Nc1nc2ccccc2s1	0.0402
CCCC=C(CCC)[C@@H](NC(=O)c1cccs1)c1ccc(C(F)(F)F)cc1	-3.78
CN(C)C(=O)[C@]1(Cc2ccccc2N=[N+]=[N-])N=C(c2ccc(OCCCO)cc2)O[C@@H]1c1ccccc1N=[N+]=[N-]	-4.48
COC(=O)[C@@]1(Cc2ccc(OC)cc2)[C@H]2c3cc(C(=O)N(C)C)n(Cc4ccccn4)c3C[C@H]2CN1C(=O)c1ccccc1	-1.17
COC(=O)[C@@]1(Cc2ccc(F)cc2)[C@H]2c3cc(C(=O)N4CCCC4)n(CCCNc4ncc(C(F)(F)F)cc4Cl)c3C[C@H]2CN1C(=O)c1ccccc1	-1.89
O=C(CS)NCCCCCCNC(=O)[C@@H]1C[C@@H]2C(=O)NCC(=O)N2[C@@H]1c1cccc(OCCO)c1	0.429
CCOC(=O)C[C@H]1[C@H](OC(=O)c2ccccc2-c2ccccc2)[C@@H](NC(=O)CC(C)C)c2cc(OCCCO)ccc2N1C(=O)Cc1ccc(OC)cc1	-0.386
COc1ccc([C@H]2OC[C@@H]3C[C@@H](Cc4ccccc4)C(=O)N32)cc1	-0.316
COc1ccc(CCNC(=O)[C@@]2(C)c3ccccc3C(=O)N(C(C)C)[C@H]2c2ccc(CO)cc2)cc1	-1.03
C=CCOC(=O)[C@@H]1[C@H]2C(=O)O[C@H](c3ccccc3)[C@H](c3ccccc3)N2[C@H](c2ccc(OCCOC(=O)[C@@H]3C[C@@H]4C(=O)NCC(=O)N4[C@@H]3c3ccc(O)cc3)cc2)[C@@]12C(=O)Nc1ccc(I)cc12	0.489
O=C1C[C@@](C(=O)NCCN2CCOCC2)(c2ccc([N+](=O)[O-])cc2)[C@@H](c2ccc(CO)cc2)N1CC12CC3CC(CC(C3)C1)C2	-5.78
COCCOC(=O)N1C(=O)[C@@]2(c3cc(C#CCC(C(=O)OC)C(=O)OC)ccc31)[C@H](C(=O)Nc1nc3ccccc3s1)[C@H]1C(=O)O[C@H](c3ccccc3)[C@H](c3ccccc3)N1[C@@H]2c1ccccc1OCCO	-3.81
COC(=O)[C@@]1(Cc2ccccc2)[C@H]2c3cc(C(=O)N(C)C)n(Cc4ccsc4Br)c3C[C@H]2CN1C(=O)c1ccccc1	-3.35
CC1CC/C=C\[C@H]2OC34C=CCN(C(C)(C)C)C(=O)[C@H]3N(CCO)C(=O)[C@@H]4C2C(=O)O1 (some centres undefined)	-0.973
C=C(CCCC)/C(=C/C[C@@H](OC(C)=O)c1ccc(OCCO)cc1)c1cnc2ccccc2c1	-0.842
CC(C)C(O)C1C=CC2C(=O)N(c3ccccc3)C(=O)C2N1Nc1ccc([N+](=O)[O-])cc1 (centres undefined)	-0.208
